# Results filed as inconclusive are left out. Entries that show only a call come without a potency. A number with no mark means an inactive call. Calls of active or inactive are those of the source. Unless noted, calls follow the shape of the full dose curve.
# Legend:
# [1] = biological target: Peroxisome proliferator-activated receptor delta (Homo sapiens) (UniProt Q03181); assay: qHTS assay to identify small molecule agonists of the peroxisome proliferator-activated receptor delta (PPARd) signaling pathway (AID 743212);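 also: HEK293H cells with PPARd UAS beta-lactamase reporter GeneBLAzer system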
# Peroxisome proliferator-activated receptor delta (Homo sapiens), sequence (Q03181 whole entry, looked up): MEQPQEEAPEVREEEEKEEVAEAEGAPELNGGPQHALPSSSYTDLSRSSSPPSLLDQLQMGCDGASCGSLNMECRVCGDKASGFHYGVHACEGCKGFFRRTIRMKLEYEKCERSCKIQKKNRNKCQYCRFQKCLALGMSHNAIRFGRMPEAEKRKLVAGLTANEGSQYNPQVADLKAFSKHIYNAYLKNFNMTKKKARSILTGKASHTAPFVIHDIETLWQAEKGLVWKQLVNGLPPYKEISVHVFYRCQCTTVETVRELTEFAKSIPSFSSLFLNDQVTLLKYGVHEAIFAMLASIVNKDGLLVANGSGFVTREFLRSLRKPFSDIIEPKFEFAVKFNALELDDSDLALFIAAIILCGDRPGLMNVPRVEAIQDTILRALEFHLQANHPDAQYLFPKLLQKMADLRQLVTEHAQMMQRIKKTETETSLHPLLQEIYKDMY
# Summary of the method: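 Beta-lactamase reporter read by fluorescence (LiveBLAzer B/G FRET, 2 h, room temperature). Test agents, in DMSO, incubated at 37 C with PPARd-bla HEK293H cells.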
# [2] = biological target: Peroxisome proliferator-activated receptor delta (Homo sapiens) (UniProt Q03181); assay: qHTS assay to identify small molecule antagonists of the peroxisome proliferator-activated receptor delta (PPARd) signaling pathway (AID 743215; active = well fitted inhibition curve with a large enough effect in the signal ratio in the repeat runs, not every such curve was filed as active; the % refers to the signal ratio;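 also: cells stimulated with agonist L165041 at 300 nM final during compound exposure; series mostly up to about 62 µM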)
# Summary of the method: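 Fluorescence from cleaved LiveBLAzer B/G FRET substrate (2 h, room temperature) reports PPARd-driven beta-lactamase in HEK293H UAS-bla cells. Cells had been treated 17 h at 37 C with compound plus 300 nM final L165041.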
# [3] = qHTS assay to identify small molecule agonists of the farnesoid-X-receptor (FXR) signaling pathway - cell viability counter screen (AID 743218; active = well fitted curve in the direction sought with a large enough effect in the repeat runs; an effect the other way counts as inactive or inconclusive; also: nearly all actives have a fitted effect of over 45% in size)
# Summary of the method: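 Readout: CellTiter-Glo luminescence, 30 min RT, multiplexed after the FXR-bla FRET reading. HEK 293T FXR-UAS-bla cells received compound 5 h post-plating and were incubated 16 h at 37 C.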
# [4] = qHTS assay to identify small molecule antagonists of the farnesoid-X-receptor (FXR) signaling pathway - cell viability counter screen (AID 743221; active = well fitted cell-killing curve with a large enough effect in the repeat runs, not every such curve was filed as active; also: nearly all actives have a fitted effect of over 50% in size)
# Summary of the method: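 In GeneBLAzer FXR-UAS-bla HEK 293T cells stimulated with 50 uM chenodeoxycholic acid (final), compounds acted for 16 h at 37 C. Viability was assessed afterwards by CellTiter-Glo luminescence.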
# [5] = biological target: Vitamin D3 receptor (Homo sapiens) (UniProt P11473); assay: qHTS assay to identify small molecule agonists of the vitamin D receptor (VDR) signaling pathway (AID 743222)
# Vitamin D3 receptor (Homo sapiens), sequence (P11473 whole entry, looked up): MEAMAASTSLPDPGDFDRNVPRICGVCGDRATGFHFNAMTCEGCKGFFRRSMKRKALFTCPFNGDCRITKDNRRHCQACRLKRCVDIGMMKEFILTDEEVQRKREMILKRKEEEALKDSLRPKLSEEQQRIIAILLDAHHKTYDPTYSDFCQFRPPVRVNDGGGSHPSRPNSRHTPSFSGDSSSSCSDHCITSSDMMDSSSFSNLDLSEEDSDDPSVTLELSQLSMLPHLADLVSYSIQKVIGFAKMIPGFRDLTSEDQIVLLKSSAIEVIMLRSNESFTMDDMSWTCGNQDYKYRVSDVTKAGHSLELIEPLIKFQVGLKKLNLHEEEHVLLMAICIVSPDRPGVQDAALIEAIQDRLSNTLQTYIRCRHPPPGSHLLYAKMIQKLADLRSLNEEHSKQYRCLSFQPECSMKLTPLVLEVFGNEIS
# Summary of the method: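 Following 4 h attachment at 37C, VDR-bla cells (2,000 per well) received DMSO-dissolved compounds or controls. After 16 h incubation, LiveBLAzer B/G FRET substrate was added and fluorescence read 2 h later at room temperature.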
# [6] = qHTS assay to identify small molecule agonists of the vitamin D receptor (VDR) signaling pathway - cell viability counter screen (AID 743224; active = well fitted curve in the direction sought with a large enough effect in the repeat runs; an effect the other way counts as inactive or inconclusive; also: series mostly up to about 63 µM; nearly all actives have a fitted effect of over 50% in size)
# Summary of the method: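 In parallel with the bla FRET readout, cytotoxicity toward VDR-bla cells after 16 h compound exposure was assessed by CellTiter-Glo, with luminescence recorded after a 30 min room-temperature incubation.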
# [7] = qHTS assay to identify small molecule antagonists of the vitamin D receptor (VDR) signaling pathway - cell viability counter screen (AID 743225; active = well fitted curve in the direction sought with a large enough effect in the repeat runs; an effect the other way counts as inactive or inconclusive; also: nearly all actives have a fitted effect of over 50% in size)
# Summary of the method: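 Luminescent cell viability (CellTiter-Glo) in VDR-bla HEK 293T cells after 16 h compound exposure at 37C in the presence of 3 nM final 1-alpha,25-dihydroxy vitamin D3.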
# [8] = qHTS assay to identify small molecule agonists of the NFkB signaling pathway - cell viability counter screen (AID 1159515); also: series mostly up to about 61 µM; nearly all actives have a fitted effect of over 55% in size
# Summary of the method: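 Plate 2,000 NFkB-bla ME-180 cells/well; incubate overnight. Add compounds, 5 hr at 37 C. Add FRET substrate, 1.5 hr RT. Add CellTiter-Glo, 30 min RT; read luminescence.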
# [9] = qHTS assay to identify small molecule agonists of the endoplasmic reticulum stress response signaling pathway (AID 1159516; active = well fitted activation curve with a large enough effect in the signal ratio in the repeat runs, not every such curve was filed as active; the % refers to the signal ratio)
# Summary of the method: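 Beta-lactamase expression from the ER stress response element in HeLa reporter cells is quantified with the LiveBLAzer B/G FRET substrate, read at 405 nm excitation after 2 hr at room temperature, following 5 hr compound treatment at 37 C.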
# [10] = qHTS assay to identify small molecule agonists of the endoplasmic reticulum stress response signaling pathway - cell viability counter screen (AID 1159517); also: series mostly up to about 61 µM; nearly all actives have a fitted effect of over 50% in size
# Summary of the method: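 Cytotoxicity of test compounds toward ESRE-bla HeLa cells was assessed after 5 hr exposure. The luminescent CellTiter-Glo signal was measured 30 min after reagent addition.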
# [11] = qHTS assay to identify small molecule antagonists of the retinoid-related orphan receptor gamma (ROR-gamma) signaling pathway - cell viability counter screen (AID 1159520; active = well fitted curve in the direction sought with a large enough effect in the repeat runs; an effect the other way counts as inactive or inconclusive; also: nearly all actives have a fitted effect of over 50% in size)
# Summary of the method: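 Tet-on ROR gamma CHO cells (1,000/well) were plated 4 hr, given compounds in DMSO for 2 hr at 37 C, then induced with 1 uM final doxycycline for 16 hr. Viability was read as ATP by CellTiter-Glo luminescence after 30 min.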
# [12] = biological target: Nuclear receptor ROR-gamma (Homo sapiens) (UniProt P51449); assay: qHTS assay to identify small molecule antagonists of the retinoid-related orphan receptor gamma (ROR-gamma) signaling pathway (AID 1159521; active = well fitted curve in the direction sought with a large enough effect in the repeat runs; an effect the other way counts as inactive or inconclusive; also: nearly all actives have a fitted effect of over 50% in size; also: potency is read from the fitted curve at half-maximal effect)
# Summary of the method: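 CHO cells expressing RORγ under a TET-on promoter, luciferase under RORE control. Dox 1 uM final, 16 h; compounds added 2 h prior. Luminescence decrease measured.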
# [13] = qHTS assay to identify small molecule agonists of the AP-1 signaling pathway - cell viability counter screen (AID 1159525); also: nearly all actives have a fitted effect of over 55% in size
# Summary of the method: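 Each titration point was normalised to DMSO and tetra n-octyl ammonium bromide controls. The read was Cell Titer Glo luminescence after 30 min at RT, following 5 h compound exposure of ME-180 AP-1-bla cells at 37 °C.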
# [14] = qHTS assay to identify small molecule agonists of the AP-1 signaling pathway (AID 1159526)
# [15] = biological target: Retinoic acid receptor RXR-alpha (Homo sapiens) (UniProt P19793); assay: qHTS assay to identify small molecule agonists of the RXR signaling pathway (AID 1159527); also: nearly all actives have a fitted effect of over 35% in size
# Retinoic acid receptor RXR-alpha (Homo sapiens), sequence (P19793 whole entry, looked up): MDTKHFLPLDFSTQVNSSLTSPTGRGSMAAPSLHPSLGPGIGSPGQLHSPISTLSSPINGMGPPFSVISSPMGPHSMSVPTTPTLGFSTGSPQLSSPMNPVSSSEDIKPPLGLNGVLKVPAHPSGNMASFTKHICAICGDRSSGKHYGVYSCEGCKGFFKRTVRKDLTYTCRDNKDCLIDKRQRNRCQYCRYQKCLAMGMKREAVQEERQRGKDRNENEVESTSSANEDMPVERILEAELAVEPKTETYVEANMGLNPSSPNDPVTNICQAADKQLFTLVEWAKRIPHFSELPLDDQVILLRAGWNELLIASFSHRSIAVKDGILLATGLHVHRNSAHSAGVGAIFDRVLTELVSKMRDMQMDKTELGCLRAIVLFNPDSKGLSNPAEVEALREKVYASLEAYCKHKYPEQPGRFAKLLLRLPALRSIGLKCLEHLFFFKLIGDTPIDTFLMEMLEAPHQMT
# Summary of the method: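 Beta-lactamase reporter assay, agonist format. Engineered HEK 293T line, charcoal-stripped FBS at 2%, overnight (16 hr) exposure, fluorescence at 460 and 530 nm after 405 nm excitation.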
# [16] = qHTS assay to identify small molecule agonists of the peroxisome proliferator-activated receptor delta (PPARd) signaling pathway - cell viability counter screen (AID 743211; active = well fitted curve in the direction sought with a large enough effect in the repeat runs; an effect the other way counts as inactive or inconclusive; also: nearly all actives have a fitted effect of over 55% in size)
# Summary of the method: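 Luminescent ATP viability assay (CellTiter-Glo, 30 min RT) in UAS-bla HEK293H cells carrying the PPAR delta reporter construct, 3000 cells/well, after a 17 h compound treatment at 37 C.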
# [17] = qHTS assay to identify small molecule antagonists of the peroxisome proliferator-activated receptor delta (PPARd) signaling pathway - cell viability counter screen (AID 743213; active = well fitted curve in the direction sought with a large enough effect in the repeat runs; an effect the other way counts as inactive or inconclusive; also: nearly all actives have a fitted effect of over 50% in size)
# Summary of the method: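 In this counter screen, HEK293H cells carrying a UAS-beta-lactamase reporter are co-treated with test compounds and 300 nM L165041 (final) for 17 h at 37 C; cell viability is quantified by CellTiter-Glo luminescence.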
# [18] = biological target: Bile acid receptor (Homo sapiens) (UniProt Q96RI1); assay: qHTS assay to identify small molecule antagonists of the farnesoid-X-receptor (FXR) signaling pathway (AID 743217; active = well fitted inhibition curve with a large enough effect in the signal ratio in the repeat runs, not every such curve was filed as active; the % refers to the signal ratio)
# Bile acid receptor (Homo sapiens), sequence (Q96RI1 whole entry, looked up): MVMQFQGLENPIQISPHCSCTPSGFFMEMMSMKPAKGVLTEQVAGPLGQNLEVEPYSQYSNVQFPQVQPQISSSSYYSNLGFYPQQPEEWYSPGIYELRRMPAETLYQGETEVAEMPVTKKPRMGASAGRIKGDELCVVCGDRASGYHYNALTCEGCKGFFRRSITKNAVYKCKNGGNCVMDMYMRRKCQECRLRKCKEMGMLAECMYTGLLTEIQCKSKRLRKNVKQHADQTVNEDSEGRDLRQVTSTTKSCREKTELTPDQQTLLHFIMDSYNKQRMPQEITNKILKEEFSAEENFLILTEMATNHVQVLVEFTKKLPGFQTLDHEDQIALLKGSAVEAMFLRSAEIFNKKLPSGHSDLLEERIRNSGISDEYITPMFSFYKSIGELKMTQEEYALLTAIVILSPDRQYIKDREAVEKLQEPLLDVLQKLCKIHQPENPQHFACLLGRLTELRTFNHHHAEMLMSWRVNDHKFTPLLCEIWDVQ
# Summary of the method: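 FRET fluorescence after 2 h room-temperature LiveBLAzer loading gives the readout. Prior step: FXR-bla HEK 293T cells, seeded and incubated 5 h, received test compounds plus 50 uM final CDCA for 16 h at 37 °C.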
# [19] = biological target: Bile acid receptor (Homo sapiens) (UniProt Q96RI1); assay: qHTS assay to identify small molecule agonists of the farnesoid-X-receptor (FXR) signaling pathway (AID 743220; active = well fitted activation curve with a large enough effect in the signal ratio in the repeat runs, not every such curve was filed as active; the % refers to the signal ratio)
# Summary of the method: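 FXR-UAS-bla HEK 293T cells carrying a UAS-driven beta-lactamase reporter were plated for 5 h at 37C/5% CO2, then exposed to DMSO-dissolved Tox21 10K compounds for 16 h at 37C. A LiveBLAzer B/G FRET substrate was loaded for 2 h at room temperature before fluorescence reading.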
# [20] = biological target: Vitamin D3 receptor (Homo sapiens) (UniProt P11473); assay: qHTS assay to identify small molecule antagonists of the vitamin D receptor (VDR) signaling pathway (AID 743223; active = well fitted inhibition curve with a large enough effect in the signal ratio in the repeat runs, not every such curve was filed as active; the % refers to the signal ratio)
# Summary of the method: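 Agonist 1alpha,25-dihydroxyvitamin D3 (3 nM in well) was added with each compound to VDR-bla cells preincubated 4 h. Cells stood 16 h at 37C, then FRET substrate 2 h at room temperature; fluorescence intensity recorded.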
SMILES,outcome [1],outcome [2],outcome [3],outcome [4],outcome [5],outcome [6],outcome [7],outcome [8],outcome [9],outcome [10],outcome [11],Potency [12],outcome [13],outcome [14],Potency [15],outcome [16],outcome [17],outcome [18],outcome [19],outcome [20]
C[N+](C)(CCOc1ccccc1)Cc1cccs1,inactive,inactive,inactive,inactive,inactive,inactive,inactive,inactive,inactive,inactive,inactive,inactive,inactive,inactive,inactive,–,–,–,–,–
O=Cc1cccc(Br)c1,inactive,inactive,–,inactive,inactive,inactive,inactive,inactive,inactive,inactive,inactive,inactive,–,inactive,inactive,inactive,inactive,inactive,inactive,–
c1ccc2sc(SN3CCOCC3)nc2c1,–,inactive,inactive,inactive,inactive,inactive,inactive,inactive,inactive,inactive,inactive,inactive,inactive,inactive,inactive,–,inactive,–,–,inactive
CO[C@@]1(NC(=O)C(C(=O)O)c2ccc(O)cc2)C(=O)N2C(C(=O)O)=C(CSc3nnnn3C)CO[C@@H]21 (stereo partly specified),inactive,inactive,–,inactive,inactive,inactive,inactive,inactive,inactive,inactive,inactive,inactive,inactive,inactive,inactive,–,–,–,–,inactive
COc1cc(C)nc(-n2nc(C)cc2OC)n1,inactive,inactive,inactive,inactive,–,inactive,inactive,inactive,inactive,inactive,inactive,inactive,inactive,inactive,–,–,–,inactive,–,–
C=CCOCC(O)CO (stereo unspecified),–,–,inactive,inactive,–,inactive,–,inactive,inactive,inactive,inactive,inactive,inactive,inactive,inactive,–,–,inactive,–,–
c1coc(CNc2ncnc3nc[nH]c23)c1,inactive,inactive,inactive,inactive,–,inactive,inactive,inactive,inactive,inactive,inactive,inactive,inactive,inactive,–,inactive,inactive,–,–,–
CC(COc1ccccc1)NN (stereo unspecified),inactive,inactive,inactive,inactive,–,inactive,–,inactive,inactive,inactive,inactive,inactive,inactive,inactive,–,inactive,–,–,–,–
C=C[Si](OC(C)=O)(OC(C)=O)OC(C)=O,inactive,–,inactive,inactive,–,–,–,inactive,inactive,inactive,inactive,inactive,inactive,inactive,inactive,–,–,–,–,–
CCC(C)(CCCC(C)C)OC(C)=O (stereo unspecified),inactive,inactive,inactive,inactive,inactive,inactive,inactive,inactive,inactive,inactive,inactive,inactive,–,inactive,inactive,inactive,inactive,inactive,inactive,inactive
CC(=O)N[C@H]1[C@H]([C@H](O)[C@H](O)CO)OC(C(=O)O)=C[C@@H]1N=C(N)N,inactive,inactive,inactive,inactive,inactive,inactive,inactive,inactive,inactive,inactive,inactive,inactive,inactive,inactive,–,inactive,inactive,–,–,–
Cc1coc2ccccc2c1=O,inactive,–,inactive,inactive,inactive,–,inactive,inactive,inactive,inactive,inactive,inactive,inactive,inactive,–,inactive,inactive,inactive,inactive,–
Cc1ccc(C(=O)c2ccccc2)cc1,inactive,inactive,inactive,inactive,inactive,inactive,–,inactive,inactive,inactive,inactive,inactive,inactive,inactive,–,inactive,inactive,inactive,inactive,inactive
CC1(C)OC[C@@H](COC(=O)CCc2ccc(OC[C@@H](O)CNCCNC(=O)N3CCOCC3)cc2)O1,–,–,inactive,inactive,inactive,–,inactive,inactive,inactive,inactive,inactive,inactive,inactive,inactive,–,inactive,–,–,–,inactive
C[N+](C)(C)CCCCCCCCCC[N+](C)(C)C,–,–,inactive,inactive,inactive,–,inactive,inactive,inactive,inactive,inactive,inactive,inactive,inactive,–,inactive,inactive,–,–,inactive
COCCOCC(OC)OC,inactive,–,inactive,inactive,inactive,inactive,inactive,inactive,inactive,inactive,inactive,inactive,inactive,inactive,–,inactive,inactive,inactive,inactive,–
Cc1ccnc(NS(=O)(=O)c2ccc(N)cc2)n1,–,–,inactive,inactive,–,inactive,–,inactive,inactive,inactive,inactive,inactive,inactive,inactive,inactive,–,–,inactive,inactive,–
CNC(=O)Nc1ccc(Cl)c(Cl)c1,–,–,–,inactive,–,inactive,inactive,inactive,inactive,inactive,inactive,inactive,inactive,inactive,inactive,–,inactive,inactive,inactive,–
Nc1ccn([C@@H]2O[C@H](CO)[C@@H](O)C2(F)F)c(=O)n1,inactive,–,–,inactive,inactive,inactive,inactive,inactive,inactive,inactive,inactive,237 nM (active),inactive,inactive,inactive,–,inactive,–,inactive,inactive
CC(=O)c1cnccn1,inactive,inactive,inactive,inactive,–,–,inactive,inactive,inactive,inactive,inactive,inactive,inactive,inactive,–,inactive,–,inactive,inactive,–
Clc1cc(Cl)c(Cl)nc1Cl,–,inactive,inactive,inactive,inactive,–,inactive,inactive,inactive,inactive,inactive,inactive,inactive,inactive,inactive,–,–,inactive,inactive,–
CC(C)COC(=O)c1ccc(N)cc1,inactive,–,inactive,inactive,inactive,inactive,inactive,inactive,inactive,inactive,inactive,inactive,inactive,inactive,–,inactive,–,–,–,inactive
CCOc1ccc2nc(S(N)(=O)=O)sc2c1,–,inactive,inactive,inactive,–,inactive,inactive,inactive,inactive,inactive,inactive,inactive,–,inactive,inactive,–,inactive,–,–,inactive
CCCCCCCCCCCCCCCCCCO,inactive,inactive,inactive,inactive,inactive,inactive,inactive,inactive,inactive,inactive,inactive,–,inactive,inactive,inactive,inactive,inactive,–,–,–
O=C(c1ccccc1O)c1ccccc1O,inactive,–,inactive,inactive,inactive,inactive,inactive,inactive,inactive,inactive,inactive,–,inactive,inactive,inactive,–,inactive,inactive,inactive,inactive
CCOC(=O)CCC(=O)OCC,inactive,inactive,inactive,inactive,–,inactive,inactive,inactive,inactive,inactive,inactive,inactive,–,inactive,inactive,inactive,inactive,–,–,inactive
CC(C)CC(C)(N)C#N (stereo unspecified),inactive,inactive,–,inactive,inactive,inactive,inactive,inactive,inactive,inactive,inactive,inactive,–,inactive,–,inactive,–,inactive,inactive,–
CC1=CCC(O)(C(C)C)CC1 (stereo unspecified),inactive,inactive,–,inactive,inactive,inactive,–,inactive,inactive,inactive,inactive,–,inactive,inactive,inactive,inactive,inactive,–,–,–

# Source: PubChem BioAssay (Tox21)
